NPC1 prom act: NPC1 promoter activation; Huh7 NPC1 promoter luciferase reporter, 24 h; Potency, µM (top dose mostly 9.22 µM), for the others: at the highest dose activation, most hits filed as activators; hit rate 2.4% among 320,000; AID 485313; also: % of control where 0% means no effect; nearly all actives have a fitted effect of over 60% in size
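Cells: Huh7 expressing luciferase under the NPC1 promoter, 1500/well. Seeded 2 h, compound added, incubated 24 h at 37 °C. Luciferase reagent, 10 min ambient, then luminescence.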
ELG1 genotoxic: genotoxicity induction in ELG1-luciferase HEK293T cells; HEK293T ELG1-luciferase reporter, luminescence, 16 h; Potency, µM (highest dose often 46 µM), for inactives: at the highest dose activity change, positive = activation, actives largely listed as activators; hit rate 1.3% among 330,000; also: % of control where 0% means no effect; nearly all actives have a fitted effect of over 60% in size
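Luminescence read-out: rising ELG1-luciferase signal, reflecting elevated ELG1 protein under genetic stress, flags genotoxic compounds. Cells were treated for 16 hr at 37 °C before ONE-Glo detection.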
SMN2 splice up: increases expression of the SMN2 splice variant | HEK293 SMN2-luciferase splicing reporter, luminescence, 30-36 h | Potency, µM (series often up to 46.1 µM), for the others: top-dose activity change, positive = activation, actives largely listed as activators | hit rate 2.8% among 210,000; also: % of control where 0% means no effect; nearly all actives have a fitted effect of over 55% in size
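qHTS luciferase splicing reporter: luminescence rises when SMN2 exon 7 is included in transfected HEK293 cells. Compound exposure lasted 30-36 h at 37C, with 4.5 mM final sodium butyrate as control, followed by a ONE-Glo read.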
Rab9 promoter act: activates the Rab9 promoter. Huh7 Rab9 promoter-luciferase reporter, luminescence, 24 h. Potency, µM (top dose mostly 9.22 µM), without a hit: top-dose activation, negative = inhibition, usual class: activators. hit rate 2.8% among 320,000. AID 485297; also: % of control where 0% means no effect; nearly all actives have a fitted effect of over 60% in size
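Cells were plated at 1500 per well in reduced-serum medium with 10% FBS and left 2 h. Compound in DMSO was then added for 24 h at 37 °C. Reporter signal was read by luminescence after 10 min with luciferase detection reagent.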
FLuc modulator: firefly luciferase modulation, counter-screen for miR-21 project. Potency, µM (doses to about 57.5 µM), for the others: at the highest dose activity change, negative = inhibition, actives largely listed as inhibitors. AID 588342. hit rate 6.9% among 360,000. purified FLuc, Km substrates, luminescence inhibition;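 also: plate controls were vehicle for no effect and reference inhibitor for full effect; nearly all actives have a fitted effect of over 55% in size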
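Purified P. pyralis luciferase, 10 nM final, with Km-level 10 uM D-luciferin and 10 uM ATP in 50 mM Tris acetate pH 7.5, 10 mM Mg acetate, 0.01% Tween-20, 0.05% BSA; 6-point qHTS titration about 60 µM downward; luminescence read.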
Active calls of the source: *; u = inconclusive; x = no result shown. Shown are actives, neighbours in structure and some others; about 7.5% of the full set was active somewhere. Calls follow the shape of the dose curve; as a rule, active = well fitted curve in the direction sought with a large enough effect; inconclusive = small, poorly fitted or top-dose-only effect, or another doubt; inactive = no such curve, though single readings can be large; an effect the other way counts as inactive or inconclusive. Potency is read from the fitted curve at half-maximal effect.

SMILES	NPC1 prom act	ELG1 genotoxic	SMN2 splice up	Rab9 promoter act	FLuc modulator
O=C1CCCC(O)=C1C=Nc1ccc(O)cc1	6%	2%	-19%	2%	-13%
CSc1ccccc1C(=O)Nc1ccc(C)c(C)c1	u	u	u	u	15µM*
COc1ccc(OCC(=O)Nc2ccc(S(=O)(=O)Nc3nc(C)cc(C)n3)cc2)cc1	-2%	-1%	3%	4%	-19%
C(=N\Nc1ccccc1)/c1nc2ccccc2s1	3.5µM*	u	x	0.79µM*	1.5µM*
Cc1ccc(NC(=O)Nc2cccc(F)c2)nc1	u	u	x	u	6.7µM*
CN(CC(=O)Nc1ccccc1Br)C(=O)c1ccc(COc2ccccc2)cc1	3%	-2%	x	4%	u
COCCNc1nc(-c2cc3ccccc3o2)cs1	1.6µM*	u	3.2µM*	1µM*	1.5µM*
CCCCC(=O)Nc1cc(-c2nc3cccnc3s2)ccc1C	x	x	x	x	-10%
COc1cc(OC)c(NC(=O)C(CC(C)C)N2Cc3ccccc3C2=O)cc1Cl (configuration not stated)	x	x	x	x	-6%
O=C(Cc1ccc(F)cc1)OCN1C(=O)c2ccccc2C1=O	-1%	-13%	x	16%	2%
Cc1cccn2cc(CSc3ccccc3N)nc12	2.2µM*	6.5µM*	u	2.5µM*	6µM*
CN(C)c1ccc(/C=C(\C#N)c2nc3ccccc3c(=O)[nH]2)cc1	x	x	-3%	x	0.3µM*
c1ccc(-c2cn3c(n2)CCC3)cc1	0%	16%	1%	0%	-5%
CCC1CN(C(=O)N2CCC(C(=O)NCc3cccc(C)c3)CC2)c2ccccc2O1 (configuration not stated)	x	x	x	x	0%
COC(=O)C(OC(=O)c1ccccc1)C(C)Br (configuration not stated)	3%	-2%	x	-10%	1%
CC1(C)Cc2nc3sc4c(=O)[nH]cnc4c3cc2CS1	26%	u	u	14%	13µM*

Assay outcomes deposited in PubChem by National Center for Advancing Translational Sciences (NCATS).
